{
  "source": "PubChem BioAssay AID1508602",
  "about": "(The Scripps Research Institute Molecular Screening Center, 2020)",
  "note": "Out of some 650,000 compounds screened, about 6,800 (1%) were called active. This is one part of a sample in which actives are shown more often than they occur. Values without a mark were called inactive. Cut-off read from the data, not from the text of the source: active = activation above about 4.9%; inactive = the rest.",
  "data": [
    {"molecular_target": "G-protein coupled receptor 151 (Homo sapiens) (UniProt Q8TDV0)", "sequence (Q8TDV0 whole entry, looked up)": "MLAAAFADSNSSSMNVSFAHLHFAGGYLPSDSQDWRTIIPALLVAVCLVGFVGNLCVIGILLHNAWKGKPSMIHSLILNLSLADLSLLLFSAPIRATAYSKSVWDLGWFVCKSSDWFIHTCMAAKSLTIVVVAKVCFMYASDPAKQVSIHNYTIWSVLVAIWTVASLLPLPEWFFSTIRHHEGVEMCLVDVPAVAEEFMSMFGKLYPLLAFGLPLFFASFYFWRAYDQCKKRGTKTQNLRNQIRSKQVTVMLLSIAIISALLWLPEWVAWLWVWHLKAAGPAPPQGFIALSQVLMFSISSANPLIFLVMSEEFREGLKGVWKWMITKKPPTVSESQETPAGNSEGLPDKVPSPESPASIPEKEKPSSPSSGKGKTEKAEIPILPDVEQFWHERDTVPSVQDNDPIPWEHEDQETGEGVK", "test": "activates the human receptor GPR151, primary screen, cell-based, PathHunter beta-arrestin, luminescence (AID 1508602);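 note: 0% = median of compound wells and 100% = cells with positive control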", "settings": "PathHunter beta-arrestin GPR151 cells, at 11.2 µM, hits give high values", "values": [
      {"smiles": "CCOc1ccc(CCn2c(-c3ccccc3)cn3c4c(=O)n(C)c(=O)n(C)c4nc23)cc1OCC", "activation": "0.226%"},
      {"smiles": "Cc1ccccc1C(=O)NNC(=O)c1ccccc1F", "activation": "-3.61%"},
      {"smiles": "NC(=O)c1c(NC(=S)NC(=O)c2ccccc2)sc2c1CCCCCC2", "activation": "-0.485%"},
      {"smiles": "Cc1ccc(C)c(NC(=O)CN2CCOCC2)c1", "activation": "-1.34%"},
      {"smiles": "CCOc1ccc(NC(=O)CN2CCN(CC(N)=O)CC2)cc1", "activation": "0.536%"},
      {"smiles": "CC(C)CCSc1nc2c(c(=O)n1Cc1ccco1)C1(CCCCC1)Cc1ccccc1-2", "activation": "16.5% (active)"},
      {"smiles": "c1cncc(Nc2nc(NC3CC3)c3ncn(C4CCCCC4)c3n2)c1", "activation": "11.5% (active)"},
      {"smiles": "O=C(C(Cc1ccccc1)N1Cc2ccccc2C1=O)N1CCOCC1", "note": "(configuration not stated)", "activation": "-0.15%"},
      {"smiles": "C/C=C/C=C/C(=O)N1C(=O)C(=O)c2ccccc21", "activation": "-4.81%"},
      {"smiles": "O=C(NNC(=S)NC(=O)c1ccccc1[N+](=O)[O-])c1ccc(O)cc1", "activation": "-0.124%"},
      {"smiles": "Cc1nc2nc(SCc3c(F)cccc3Cl)nn2c(C)c1Cc1c(F)cccc1Cl", "activation": "0.427%"},
      {"smiles": "COC(=O)c1cccc(-n2c3nc(=O)[nH]c(=O)c-3cc3ccccc32)c1", "activation": "-0.76%"},
      {"smiles": "O=C(C(Cc1ccccc1)N1C(=O)C2C3c4ccccc4C(c4ccccc43)C2C1=O)N1CCOCC1", "note": "(configuration not stated)", "activation": "6.8% (active)"},
      {"smiles": "CCOC(=O)Cc1coc(NC(=O)c2ccc(Cl)cc2)n1", "activation": "5.28% (active)"},
      {"smiles": "COc1ccc(CNCc2cccn2-c2sc(C)c(C)c2C(=O)O)cc1", "activation": "0.477%"},
      {"smiles": "O=C(COc1ccc(Br)cc1Cl)NCCO", "activation": "0.504%"},
      {"smiles": "Cc1cccc(NC(=O)COc2ccc([N+](=O)[O-])cc2)c1", "activation": "0.0864%"},
      {"smiles": "CCN(Cc1ccccc1)C(=O)Nc1ccc(-c2cn[nH]c2)cc1OCCN(C)C", "activation": "0.0869%"},
      {"smiles": "O=C(Nc1cccc(Cl)c1)N(C1=NCCC1)c1ccc(Cl)cc1", "activation": "0.148%"},
      {"smiles": "CC(=O)N(C)c1ccc(N=Cc2ccc3ccccc3c2)cc1", "activation": "-0.522%"},
      {"smiles": "CC(C)NC(=O)CSc1nccn1Cc1ccco1", "activation": "0.992%"},
      {"smiles": "CC(=O)N1CCN(Cc2ccc3c(c2)CN(Cc2c[nH]c4ccccc24)CCO3)CC1", "activation": "2.78%"},
      {"smiles": "O=C(O)CN1C(=O)CC(N2C(=O)/C(=C/c3ccc(F)cc3)SC2=S)C1=O", "note": "(configuration not stated)", "activation": "-1.59%"},
      {"smiles": "CCOC(=O)c1sc2nc(SCC(=O)N(C)Cc3ccccc3)n(Cc3ccc4c(c3)OCO4)c(=O)c2c1C", "activation": "5.39% (active)"},
      {"smiles": "Cc1cccc(C)c1-n1c(N)c(C(=O)NCc2ccccc2)sc1=S", "activation": "-0.178%"},
      {"smiles": "c1cnc(N2CCN(Cc3cccc4ccccc34)CC2)nc1", "activation": "0.32%"},
      {"smiles": "Cc1cc(N2CCOCC2)ccc1C=C1C(=O)c2ccccc2C1=O", "activation": "5.28% (active)"},
      {"smiles": "O=C(Cc1coc2ccc3ccccc3c12)NC1CCN(Cc2ccccc2)CC1", "activation": "1.58%"},
      {"smiles": "COc1ccc(-c2noc(Nc3ccc(F)cc3)n2)cc1OC", "activation": "-0.36%"},
      {"smiles": "Cc1ccc(C(C)C)c(OCCNC(=O)c2cccs2)c1", "activation": "0.446%"},
      {"smiles": "NC(C(=O)N1CCN(C(=O)Nc2ccc3[nH]ncc3c2)CC1)c1cccc(Br)c1", "note": "(configuration not stated)", "activation": "-1.09%"},
      {"smiles": "Cn1c(=O)cc(OCC(=O)NCCN2CCOCC2)c2ccccc21", "activation": "-0.103%"},
      {"smiles": "CCOC(=O)C1=CN(c2ccc(OCC)cc2)C=C(C(=O)OCC)C1c1ccc(OC)cc1", "activation": "0.997%"},
      {"smiles": "Cc1ccc(-c2nnc(NCc3ccccc3)c3ccccc23)cc1S(=O)(=O)N1CCOCC1", "activation": "-0.185%"},
      {"smiles": "Cc1ccc(C2(C)NC(=O)N(CC(=O)c3ccc(Br)s3)C2=O)cc1", "note": "(configuration not stated)", "activation": "1.11%"},
      {"smiles": "CC1CCCCN1C(=O)c1cc2c(=O)n(C)c3ccccc3c2s1", "note": "(configuration not stated)", "activation": "5.42% (active)"},
      {"smiles": "CCOC(=O)C1=C(C)N=c2s/c(=C\\c3ccc(OC)c(Br)c3)c(=O)n2C1c1ccc2c(c1)OCO2", "note": "(configuration not stated)", "activation": "3.22%"},
      {"smiles": "CCCCc1ccc2c(N)c(C(=O)Nc3ccc(C(=O)O)cc3)sc2n1", "activation": "-1.27%"},
      {"smiles": "O=C1CC(c2nc3ccccc3n2CC(O)COc2ccccc2)CN1c1ccccc1", "note": "(configuration not stated)", "activation": "1.94%"},
      {"smiles": "CCc1c(C(=O)N2CCN(c3cccc(Cl)c3)CC2)[nH]c(C)c1C(C)=O", "activation": "4.26%"},
      {"smiles": "COc1ccc(COC(=O)NNC(=O)c2cccc(Cl)c2)cc1", "activation": "6.17% (active)"},
      {"smiles": "C=CCn1c(=O)c2ccc(C(=O)NCc3ccc4c(c3)OCO4)cc2n(CC(N)=O)c1=O", "activation": "10.5% (active)"},
      {"smiles": "COc1ccccc1NC(=O)NCc1nc(-c2ccc(OC)c(OC)c2)no1", "activation": "7.48% (active)"},
      {"smiles": "CCOc1ccccc1-c1cc(C(=O)N2CCOCC2)c2ccccc2n1", "activation": "13.1% (active)"},
      {"smiles": "CCN1CCN(c2cc(Nc3cc(OC)c(OC)c(OC)c3)c3c4c(onc24)-c2ccccc2C3=O)CC1", "activation": "-0.784%"},
      {"smiles": "COc1ccc(NS(=O)(=O)c2cc3c4c(c2)CC(=O)N4CCC3)cc1Cl", "activation": "3.82%"},
      {"smiles": "C=CCOc1ccc(/C=C2\\C(=O)N(c3ccc([N+](=O)[O-])cc3)N=C2c2ccccc2)cc1", "activation": "-2.33%"},
      {"smiles": "CCc1cc(C(=O)N2CCCCC2C)cs1", "note": "(configuration not stated)", "activation": "1.3%"},
      {"smiles": "CCc1ccc(NC(=O)CCS(=O)(=O)c2cc3c(cc2Cl)NC(=O)CO3)cc1", "activation": "0.977%"},
      {"smiles": "CC1=C(C(=O)Nc2ccccc2C(F)(F)F)C(c2ccccn2)C2=C(CC(C)(C)CC2=O)N1", "note": "(configuration not stated)", "activation": "0.421%"},
      {"smiles": "N=C1CCCN1CC(=O)c1ccccc1", "activation": "0.114%"},
      {"smiles": "CCNc1nc(NCC)nc(C(=O)O)n1", "activation": "-0.247%"},
      {"smiles": "N#Cc1ccc(C(=O)OCc2ccc(Br)cc2)cc1", "activation": "-1.47%"},
      {"smiles": "CCc1nc(N2CCC(C(=O)O)CC2)c2oc3ccccc3c2n1", "activation": "-2.33%"},
      {"smiles": "COc1cccc(-c2nc3cc(NC(=O)c4cncc(Br)c4)ccc3o2)c1", "activation": "-0.0884%"},
      {"smiles": "COc1ccc(C2Nc3ccccc3C(=O)N2c2ccc(C)cc2)cc1COc1ccc(Cl)cc1", "note": "(configuration not stated)", "activation": "2.56%"},
      {"smiles": "Nc1nc(NC(=O)/C=C/c2ccc(F)cc2)nn1-c1ccccc1", "activation": "10.7% (active)"},
      {"smiles": "O=C(Nc1nc2ccccc2[nH]1)c1cc(Cl)ccc1Cl", "activation": "-5.18%"},
      {"smiles": "CC(C)N1CCc2c(sc(NC(=O)Cc3ccccc3)c2C#N)C1", "activation": "4.91% (active)"},
      {"smiles": "CC(=O)OCC#CCSc1nc2ccccc2o1", "activation": "-0.909%"},
      {"smiles": "Cc1ccc(C(=O)COc2ccc(C#N)cc2)c(C)c1", "activation": "0.546%"},
      {"smiles": "COc1ccc(CNC2CCN(c3cccc(NC(=O)c4cccnc4)c3)CC2)cc1", "activation": "-0.19%"},
      {"smiles": "O=C(NCCO)c1cnc(NC2CCN(Cc3ccccc3)CC2)s1", "activation": "7.19% (active)"},
      {"smiles": "COC(=O)C1=CN(Cc2ccc(Cl)cc2)C=C(C(=O)OC)C1c1cc(OC)c(O)c(OC)c1", "activation": "8.56% (active)"},
      {"smiles": "NC(=O)c1c(NC(=O)CN(C(=O)c2ccco2)C2CCCC2)sc2c1CCCC2", "activation": "3.42%"},
      {"smiles": "COc1cccc(N(CC(=O)NCCSc2ccccn2)S(C)(=O)=O)c1", "activation": "1.03%"},
      {"smiles": "CN(C)c1cc(Oc2ccc(=O)[nH]n2)nc(N(C)C)n1", "activation": "0.738%"},
      {"smiles": "CCCN1C(=O)c2ccc(C(=O)Nc3ccc(O)cc3C(=O)O)cc2C1=O", "activation": "-4.67%"},
      {"smiles": "CCN(CC)C(=O)C1CCCN(c2cc(N)nc(N)n2)C1", "note": "(configuration not stated)", "activation": "6.79% (active)"},
      {"smiles": "Cc1ccc(-c2nnc(N3CCOCC3)c3ccccc23)cc1S(=O)(=O)N1CCN(C)CC1", "activation": "5.54% (active)"},
      {"smiles": "O=S(=O)(c1cccs1)N1CCc2nc(-c3cccnc3)nc(N3CCCCC3)c2C1", "activation": "0.747%"},
      {"smiles": "CC1=C(C(=O)OCCc2ccccc2)C(c2ccc(Br)cc2)NC(=O)N1", "note": "(configuration not stated)", "activation": "-1.85%"},
      {"smiles": "COC(=O)CN(C)C(=O)CC1C(=O)NCCN1Cc1ccc(OC)c(OC)c1", "note": "(configuration not stated)", "activation": "-0.568%"},
      {"smiles": "CC(=O)Nc1nc(C)c(-c2csc(Nc3ccc(C)cc3)n2)s1", "activation": "0.136%"},
      {"smiles": "Cc1csc(Nc2ncnc(N)c2[N+](=O)[O-])n1", "activation": "-0.642%"},
      {"smiles": "Cc1cccc2c(C(=O)N3CCOCC3)cc(-c3ccccc3)nc12", "activation": "0.152%"},
      {"smiles": "CCc1cc2c(=O)c(-c3ccc4c(c3)OCCCO4)coc2cc1OC", "activation": "-0.907%"},
      {"smiles": "O=C1OC(/C=C/c2cccc(Cl)c2Cl)=NC/1=C\\c1cccc([N+](=O)[O-])c1", "activation": "0.433%"},
      {"smiles": "COc1cc(-c2ncnn2-c2ccc(Cl)cc2)ccc1OCc1ccccc1", "activation": "-3.78%"},
      {"smiles": "COc1ccc(CCNC(=O)Cn2cnc3sc4c(c3c2=O)CCC4)cc1OC", "activation": "0.328%"},
      {"smiles": "COc1cccc(CNC(=O)Cn2c(=O)oc3ccccc32)c1", "activation": "-1.36%"},
      {"smiles": "O=C1NC2(CCN(CC(=O)N3CCCCC3)CC2)Nc2ccccc21", "activation": "-0.0006%"},
      {"smiles": "O=c1c(Cl)c(-c2ccccc2)oc2ccccc12", "activation": "-1.04%"},
      {"smiles": "CCN(CC)C(=O)C1CCCN(c2nc(NCc3cccc(C(F)(F)F)c3)c3cc(OC)c(OC)cc3n2)C1", "note": "(configuration not stated)", "activation": "-0.297%"},
      {"smiles": "COc1cc([N+](=O)[O-])ccc1NC(=O)C1CCCC1", "activation": "0.251%"},
      {"smiles": "O=C(Cn1c(=O)n(Cc2ccc(F)cc2)c(=O)c2cccnc21)Nc1ccccc1F", "activation": "0.571%"},
      {"smiles": "CCOc1ccc(NS(=O)(=O)c2ccc(Cl)cc2)cc1", "activation": "2.4%"},
      {"smiles": "CCN(CC)S(=O)(=O)c1cccc(C(=O)N/N=C(\\C)c2ccc(C#N)cc2)c1", "activation": "-0.108%"},
      {"smiles": "CCCSc1[nH]c(=O)c(C(=O)O)cc1C#N", "activation": "-0.367%"},
      {"smiles": "CCN(CC)C(=O)C1CCCN(c2ncc(C)c(Nc3ccc(N4CCOCC4)cc3)n2)C1", "note": "(configuration not stated)", "activation": "0.13%"},
      {"smiles": "COc1ccc(-n2c(=S)[nH]c3cc(C(=O)Nc4cccc(Cl)c4)ccc3c2=O)c(OC)c1", "activation": "1.31%"},
      {"smiles": "COC(=O)C(C)CN1CCN(Cc2ccc3c(c2)OCO3)CC1", "note": "(configuration not stated)", "activation": "-1.4%"}
    ]}
  ]
}
